High-throughput results: PubChem, several laboratories
Bfl-1 A1 inh = inhibitors of the anti-apoptotic protein A1, read as caspase activation; MEF A1-2A-BIM cells, Caspase-Glo 3/7 luminescence, 3 h; percent of clofoctol response, vehicle zero; actives 0.066% (n = 330,000); caspase activation, % (concentration not given with the values);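 active means over half of replicate activation scores above 10%, or exactly half above 10 with the replicate mean above 10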
697 NFkB inh = lowers PMA/ionomycin-induced NF-kB signal in 697 B cells; 697 B-cell NF-kB luciferase reporter, 16 h; inhibition, % at 4 µM; actives 0.33% (n = 330,000); in the data active means inhibition above about 35%
Beta cell apopt = blocks beta cell apoptosis; INS-1E cytokine-induced death, ATP luminescence, 48 h; percent of positive-control rescue, neutral wells zero; protection from apoptosis, % (test concentration not listed); actives 0.8% (n = 300,000); AID 435005;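 active means Every replicate reaches about 75%, or at least half do and their mean reaches it too, limit read from the data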;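 further: higher means more ATP so stronger rescue from cytokine killing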
NTR1 ag = activates human neurotensin receptor 1. P30989. NTR1-U2OS beta-arrestin-GFP spot imaging, agonist mode. activation, % at 20 µM. actives 0.17% (n = 330,000). AID 493036;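 active means activation at or above 40% of the spot to cytoplasm intensity ratio, with at least 20 cells analyzed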
Jurkat NFkB inh = inhibitors of the PMA/ionomycin-induced NF-kB reporter in Jurkat cells. inhibition, % at 4 µM. actives 0.53% (n = 330,000). AID 435003. PMA/ionomycin-induced NF-kB luciferase reporter, luminescence; in the data active means inhibition above about 50%
Mdm2 MdmX PPI = inhibitors of human Mdm2/MdmX interaction; actives 3% (n = 330,000); inhibition, % at 8 µM; SaOS-2 split-luciferase Mdm2/MdmX complementation, luminescence; AID 485346; O15151+Q00987;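 active means inhibition of at least 50% at 8 µM in the primary screen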
Target sequence (O15151 whole entry, looked up): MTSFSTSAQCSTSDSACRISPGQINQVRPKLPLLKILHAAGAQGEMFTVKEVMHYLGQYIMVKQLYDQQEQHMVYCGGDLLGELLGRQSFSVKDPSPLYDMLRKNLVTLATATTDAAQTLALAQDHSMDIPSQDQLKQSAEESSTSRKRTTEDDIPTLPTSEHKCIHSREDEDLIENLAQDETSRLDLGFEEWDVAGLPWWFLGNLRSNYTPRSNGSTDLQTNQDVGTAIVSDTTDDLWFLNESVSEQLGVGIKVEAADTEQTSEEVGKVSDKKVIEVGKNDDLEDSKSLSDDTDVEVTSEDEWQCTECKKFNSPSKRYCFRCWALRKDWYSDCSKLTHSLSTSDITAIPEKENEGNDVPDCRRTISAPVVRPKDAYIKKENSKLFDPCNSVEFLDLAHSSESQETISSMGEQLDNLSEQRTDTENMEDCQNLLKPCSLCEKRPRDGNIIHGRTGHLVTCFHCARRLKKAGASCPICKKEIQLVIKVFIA
Target sequence (Q00987 whole entry, looked up): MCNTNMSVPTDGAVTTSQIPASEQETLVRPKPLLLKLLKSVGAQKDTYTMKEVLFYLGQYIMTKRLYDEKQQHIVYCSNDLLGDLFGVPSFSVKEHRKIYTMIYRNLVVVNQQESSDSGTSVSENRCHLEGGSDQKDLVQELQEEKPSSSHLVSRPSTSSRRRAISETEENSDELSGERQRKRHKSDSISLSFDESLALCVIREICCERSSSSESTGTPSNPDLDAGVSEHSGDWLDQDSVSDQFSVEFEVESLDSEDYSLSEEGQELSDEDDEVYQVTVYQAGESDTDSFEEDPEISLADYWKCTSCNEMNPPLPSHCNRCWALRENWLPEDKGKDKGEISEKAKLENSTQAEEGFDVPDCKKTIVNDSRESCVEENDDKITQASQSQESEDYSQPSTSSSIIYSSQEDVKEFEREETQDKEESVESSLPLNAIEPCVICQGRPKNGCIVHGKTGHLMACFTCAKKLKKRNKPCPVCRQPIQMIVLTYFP
Jurkat NFkB conf = lowers PMA/ionomycin-induced NF-kB signal in Jurkat cells; shares compounds with Jurkat NFkB inh; Jurkat NF-kB luciferase, 16 h; inhibition, % at 4 µM; actives 27% (n = 2,700);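 active means inhibition reaching about 45% at 4 µM in either replicate, limit read from the data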
697 NFkB conf = lowers PMA/ionomycin-induced NF-kB signal in 697 B cells; inhibition, % at 4 µM; actives 35% (n = 2,000); AID 449746; 697 B-cell NF-kB luciferase, 16 h; shares compounds with 697 NFkB inh; in the data active means inhibition mostly above about 28%, no sharp cut-off; inactive means mostly below about 22%
Mdm2 MdmX conf = confirmation of human Mdm2/MdmX interaction inhibitors | shares compounds with Mdm2 MdmX PPI | Mdm2-MdmX binding, luminescent assay | inhibition, % at 8 µM | actives 55% (n = 10,000); in the data active means inhibition above about 40%
Full FLuc ctr = counter-screen for Mdm2/MdmX inhibitors: full-length luciferase; shares compounds with Mdm2 MdmX PPI; AID 504607; inhibition, % at 8 µM; SaOS-2 full-length luciferase counterscreen, luminescence; actives 77% (n = 6,200);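 active means mean inhibition at 8 µM reaching about 37%, which flags the compound as non-specific, limit read from the data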;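 further: p53-null SaOS-2 cells with luciferase driven by a doxycycline-inducible promoter; compound on cells about two nights before reading with doxycycline added after day one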
A number is an active result; . = inactive; ? = inconclusive; / = not tested or not shown. Compounds with a hit are over-represented: about 3.8% of the library has one in this group of screens.

SMILES	Bfl-1 A1 inh	697 NFkB inh	Beta cell apopt	NTR1 ag	Jurkat NFkB inh	Mdm2 MdmX PPI	Jurkat NFkB conf	Mdm2 MdmX conf	Full FLuc ctr	others
O=S(=O)(C/C(=C/CO)S(=O)(=O)c1ccccc1)c1ccccc1	.	.	90	.	72	89	58	96	51
Cc1ccc(C)c(OCC(=O)NCC(c2ccco2)N2CCCCC2)c1 (stereo not given)	.	.	.	.	.	.	/	/	/
Cn1c(/C=N/Nc2nc3ccccc3[nH]2)nc2ccccc21	.	.	.	.	.	.	.	/	/
O=C1/C(=C/c2ccc(N3CCOCC3)o2)SC(=Nc2ccccc2)N1CCc1c[nH]c2ccccc12	?	.	101	.	91	100	.	98	.
CCCCCn1c(=O)[nH]c2cc(C(=O)NC3CCN(Cc4ccccc4)CC3)ccc2c1=O	.	.	.	.	51	92	.	.	/
COc1ccc(C(=O)CN2Cc3ccccc3C2=N)cc1	.	.	.	.	.	.	.	/	/
COc1cccc(/C=C2\NC(=O)NC2=O)c1O	.	.	.	.	.	.	/	/	/
C/C(=N\Nc1ccc(C(=O)O)cc1)c1ccc(Cl)s1	.	.	.	.	.	.	/	/	/	697 NFkB conf=.
COc1ccc(OC)c(-c2nnc3n2N=C(c2ccc(OC)c(OC)c2)CS3)c1	.	.	.	.	57.7	66.4	.	60.0	79.0
CCN(CC)c1ccc(/C=N/NC(=O)c2cccc(S(=O)(=O)N3CCOCC3)c2)c(O)c1	.	.	74.9	.	63.7	75.4	.	84.0	52.9
Cc1ccc2oc(/N=C(\N)NC(=O)C(C)(C)C)nc2c1	.	.	.	.	60	87	87	94	.
COc1ccccc1/C=N/NC(=Nc1ccc(C)cc1)c1nc2ccccc2s1	.	.	.	.	.	.	/	/	/
COc1ccc(OC)c(-c2nnc3n2N=C(c2ccc(OC)c(OC4CCCC4)c2)CS3)c1	.	.	.	.	78.8	84.2	62.8	74.7	66.4
COc1cccc(N/C(N)=N/c2nc(CSc3ccccn3)cc(=O)[nH]2)c1	.	.	.	.	58	52	56	49	79
CN(C)CCn1c2ccccc2c2nc3ccc([N+](=O)[O-])cc3cc21	.	.	.	.	60	100	.	84	60	697 NFkB conf=.
CCOc1ccc2nc(C)cc(Nc3cccc([N+](=O)[O-])c3)c2c1	.	.	.	.	76.9	100.4	.	99.6	51.0
Cc1ccc(N/N=C(\C#N)C(=N)N2CCCCCC2)cc1	.	.	.	.	.	.	.	/	/
O=C(/C=C/Nc1ccccc1)c1ccccc1	.	.	.	.	.	.	.	/	/	697 NFkB conf=.
Cc1ccc(C(=O)C(C)OC(=O)c2ccccc2[N+](=O)[O-])cc1 (stereo not given)	.	.	.	.	.	.	/	/	/	697 NFkB conf=.
CN1/C(=C/C(=O)c2nc(S(C)(=O)=O)ncc2Cl)C(C)(C)c2ccccc21	.	.	.	.	57.3	100.3	.	100.1	51.8
Cc1ccc(C(=O)n2c3ccccc3c3ccccc32)cc1	.	.	.	.	54	51	.	55	53
Cc1cccc(NC(=O)c2cc3ccccc3o2)c1	.	.	.	.	.	.	.	/	/
Cc1ccc(-c2cc3c(N=O)c4ccccc4c-3n[nH]2)cc1	.	58	.	.	67	93	72	89	46	697 NFkB conf=.
CCCC1=Nc2cc(C(=O)NCCCOCC)ccc2Sc2ccccc21	.	.	.	.	57.4	59.8	51.3	72.4	123.5
Clc1ccc(OCc2nc(-c3ccccn3)no2)c(Br)c1	.	.	.	.	.	.	.	/	/
SMILES	Bfl-1 A1 inh	697 NFkB inh	Beta cell apopt	NTR1 ag	Jurkat NFkB inh	Mdm2 MdmX PPI	Jurkat NFkB conf	Mdm2 MdmX conf	Full FLuc ctr	others
CCOC(=O)c1c(-c2ccc(-c3ccccc3)cc2)csc1NC(=O)CNCCN(C)C	.	.	.	.	52	83	.	53	61
Cc1cnc(NC(=O)c2ccc3c(c2)OCCO3)s1	/	.	/	.	70	74	77	80	.
Cc1ccc(-c2noc(-c3cccs3)n2)cc1	.	.	.	.	.	.	/	/	/	697 NFkB conf=.
Cc1ccc(N=Cc2sc(O)c3ccccc23)cc1	.	.	.	.	.	.	.	/	/	697 NFkB conf=.
NC(N)=N/N=C/c1ccc(OS(=O)(=O)c2ccccc2)cc1	.	.	.	.	50	57	.	.	82
Nn1c(SCC(=O)Nc2ccc(N3CCOCC3)cc2)nnc1C1CC1	.	.	.	.	.	.	/	/	/
C=C1C(=O)O[C@@H]2[C@H]1[C@@H](OC(=O)/C(C)=C/C)C/C(C)=C\C(=O)/C=C(\C)[C@@H]2O	.	.	.	.	88.1	100.3	.	83.4	51.4
COc1ccc(NC(=O)c2nc(S(=O)(=O)Cc3cccc(C)c3)ncc2Cl)c(OC)c1	.	.	.	.	54	85	.	70	.
COc1ccc(/C=N/NC(=O)c2[nH]c3ccc(Br)cc3c2-c2ccccc2)cc1	.	.	.	.	83.9	74.2	61.0	59.8	108.1
O=[N+]([O-])c1nn(-c2ccc3c(c2)OCCO3)n(O)c1=Nc1ccccc1	.	.	.	.	71.2	91.1	88.6	95.4	53.4
COc1ccccc1N(Cc1ccccc1)S(=O)(=O)c1cccc(C(=O)Nc2ccc(C(C)=O)cc2)c1	.	.	.	.	.	.	/	/	/
Cc1ccc2cc(NC(=O)c3cccc(F)c3)ccc2n1	.	.	.	.	.	.	/	/	/
CCCCC(=NCCc1c(C)[nH]c2ccc(OC)cc12)C1=C(O)CC(c2ccccc2)CC1=O (stereo not given)	.	.	.	.	69.0	59.6	.	54.0	66.1
CC1C/C(=C/c2ccncc2)C(=O)/C(=C/c2ccncc2)C1 (stereo not given)	.	.	112	.	96	99	.	99	51
NC(=O)CC(NC(=O)c1ccc(Br)cc1)c1ccc(NC2CCCCCCC2)c([N+](=O)[O-])c1 (stereo not given)	.	.	.	.	.	.	/	/	/
Oc1ccccc1N=Nc1nc(-c2ccccc2)c(-c2ccccc2)[nH]1	.	.	86.0	.	58.5	86.5	75.9	86.0	49.7
CC(=O)c1ccc(NC(=O)Nc2ccc(Cl)cc2)cc1	.	.	.	.	.	.	.	/	/
